Shown are actives, neighbours in structure and some others; about 1.1% of the full set was active somewhere.
Mtb bLac sens – beta-lactam sensitization of Mtb H37Rv; M. tuberculosis H37Rv growth with meropenem, percent inhibition; inhibition, % at 25 µM; 330,000 compounds, 0.27% hits; AID 434955; call rule not given here;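 note: growth measured after seven days incubation then overnight dye step; 0% = bacteria only wells and 100% = bacteria with antibiotic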
Rv3671c inh – Rv3671c (M. tuberculosis) protease inhibition; AID 2606; inhibition, % at 5.96 µM; 320,000 compounds, 0.048% hits; P9WHR9; in the data active = inhibition above about 38%;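 note: extracellular domain of Rv3671c used as enzyme; 0% = enzyme with DMSO and 100% = no enzyme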
UGM FP inh – inhibitors of M. tuberculosis UDP-galactopyranose mutase; purified UGM, fluorescence polarization probe displacement; inhibition, % at 10 µM; 320,000 compounds, 0.06% hits; AID 504406; in the data active = inhibition above about 10%, passing the limit was not always enough; inconclusive = no clear call, values can overlap the other calls
Target sequence (P9WIQ1 whole entry, looked up): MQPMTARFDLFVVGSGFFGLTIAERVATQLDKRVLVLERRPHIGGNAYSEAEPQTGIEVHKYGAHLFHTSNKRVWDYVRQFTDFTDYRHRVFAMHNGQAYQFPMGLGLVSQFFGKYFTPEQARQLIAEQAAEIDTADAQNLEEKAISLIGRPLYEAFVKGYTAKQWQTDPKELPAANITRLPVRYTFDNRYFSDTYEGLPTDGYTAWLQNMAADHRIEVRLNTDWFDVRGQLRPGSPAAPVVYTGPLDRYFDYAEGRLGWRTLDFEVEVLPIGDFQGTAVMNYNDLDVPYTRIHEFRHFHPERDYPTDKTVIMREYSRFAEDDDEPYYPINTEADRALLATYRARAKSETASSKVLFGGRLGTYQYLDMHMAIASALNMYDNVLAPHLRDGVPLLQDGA
RecA intein inh – inhibitors of M. tuberculosis RecA intein splicing. cell-free RecA intein splicing, fluorescence. inhibition, % (no concentration beside the values). 290,000 compounds, 0.75% hits. AID 2221; in the data active = inhibition above about 30%; inconclusive = no clear call, values can overlap the other calls;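 note: 0% = vehicle wells and 100% = reference inhibitor control wells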
PriA SSB inh – inhibitors of Klebsiella pneumoniae PriA binding to SSB C-terminal tail. AlphaScreen SSBct-PriA binding, biotinylated peptide. inhibition, % at 33 µM. 430,000 compounds, 0.6% hits; in the data active = inhibition mostly above about 37%, no sharp cut-off; inactive = mostly below about 20%;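 note: plate controls were negative control peptide for no effect and reference peptide for full effect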
* marks the source's active call; other numbers are inactive results; i = inactive; ? = inconclusive; . = not tested or not shown; ! = not active in a repeat.

SMILES | Mtb bLac sens | Rv3671c inh | UGM FP inh | RecA intein inh | PriA SSB inh
Cc1cc2ncc(NC(=O)Cn3c(=O)oc4ccccc43)cn2n1 | . | . | . | . | 11.0
Cc1cc2cc(CNC(=O)Nc3ccccc3)ccc2[nH]1 | 3.9 | -7.3 | -0.3 | 2.0 | 44.0*!
COc1ccc(-c2csc(NNC3=NCCCCC3)n2)cc1 | 12.3 | -9.7 | -1.1 | . | -8.4
CC1=NN(c2ccccc2)C(=O)/C1=C\c1ccc(Oc2ccc([N+](=O)[O-])cc2[N+](=O)[O-])cc1 | 5.8 | -226.7 | -1.7 | 84.3* | 21.3
CC(C)[C@H]1C(=O)N2CCC[C@H]2[C@]2(O)O[C@](NC(=O)[C@@H]3C=C4c5cccc6[nH]cc(c56)C[C@H]4N(C)C3)(C(C)C)C(=O)N12 | 4.4 | -36.6 | 9.6 | 34.6* | 4.9
O=C(NN=Cc1ccc[nH]1)c1ccc([N+](=O)[O-])cc1 | . | . | . | . | -3.3
O=C(Oc1ccc(N(C(=O)c2ccncc2)S(=O)(=O)c2cccs2)cc1)c1ccncc1 | -1.7 | 4.2 | -0.2 | 9.7 | -3.0
Cc1ccc(NC(=O)NNC(=O)COc2ccc([N+](=O)[O-])cc2)cc1C | -6.9 | -123.9 | 4.3 | -0.4 | 39.9*
COc1ccc(C=NNc2ccc(S(=O)(=O)Nc3ccccc3C(=O)O)cc2[N+](=O)[O-])c(OC)c1 | -4.6 | 27.3 | 2.8 | . | 46.4*
C#CCn1c(=NC(=O)c2c(-c3ccccc3Cl)noc2C)sc2cc(S(C)(=O)=O)ccc21 | . | . | . | . | -8.0
O=C(O)CC(CC(=O)NCc1ccccc1)c1ccc(Br)cc1 (stereo unspecified) | . | . | . | . | -12.0
CC(C)(C)NN=C1CC(c2ccccc2)Oc2ccccc21 (stereo unspecified) | . | . | . | . | -3.3
Cc1nnc(N/N=C/c2cccc(C(F)(F)F)c2)n1N | 74.7 | -14.2 | 2.2 | 1.3 | .
Cc1ccc(S(=O)(=O)N2CCCCC2C(=O)Nc2nc(-c3ccccn3)cs2)cc1 (stereo unspecified) | . | . | . | . | 65.5*
Cc1ccc(N(CCC#N)C(=O)CCl)cc1C | 99.4 | -1.9 | 2.7 | 56.2* | -9.7
C=C(C)C1CC=C(C)C(=NNc2ccccc2[N+](=O)[O-])C1 (stereo unspecified) | . | . | . | . | 40.7*
Cc1ccc2nc(N=C(N)NC(=O)NC3CCCCC3)nc(C)c2c1 | . | . | . | . | -10.3
COCCN1CCCc2ccc(NC(=O)c3ccc(Br)cc3)cc21 | . | . | . | . | 61.0*
COC(=O)CSc1ccc2nnc(-c3ccccn3)n2n1 | . | . | . | . | 77.1*
COC(=O)c1ccc(-n2c(C)cc(C(=O)CCl)c2C)cc1 | 99.6 | 9.8 | 0.6 | 34.7* | -0.2
O=[N+]([O-])c1cccc(C=NN2CCN(Cc3ccccc3Cl)CC2)c1 | . | . | . | . | 58.4
COc1cc(C2C(C#N)=C(N)Oc3c2c(-c2ccccc2)nn3-c2ccccc2)cc(OC)c1OC (stereo unspecified) | 3.4 | 6.8 | -2.4 | 69.6* | 9.5
CCOc1ccccc1C(=O)NCCn1ccnc1-c1ncccn1 | . | . | . | . | 55.0*
Cc1cc2nc(Sc3c([N+](=O)[O-])nc(C)n3Cc3ccccc3)[nH]c2cc1C | 49.8 | 2.8 | 0.6 | 46.4* | 11.0
O=C(OC(c1ccccc1)c1nccc2ccccc12)c1cc([N+](=O)[O-])cc([N+](=O)[O-])c1 (stereo unspecified) | 99.5 | 7.0 | 2.1 | 0.8 | 51.7*
SMILES | Mtb bLac sens | Rv3671c inh | UGM FP inh | RecA intein inh | PriA SSB inh
Oc1ccccc1N=N/C(=N/Nc1ccccc1O)c1ccccc1 | 24.2 | 1.0 | 1.9 | -1.6 | i
Cc1ccc([N+](=O)[O-])cc1S(=O)(=O)N(C(=O)c1ccncc1)c1ccc2oc3c(c2c1)CCCC3 | 1.4 | -25.6 | -0.5 | 42.6* | 2.1
Cc1oc(-c2ccc(Cl)cc2[N+](=O)[O-])cc1C(=O)Nc1cccc(F)c1 | . | . | . | . | 35.0*
CCOC(=O)c1c(NC(=O)C(C)Sc2nnc3[nH]c(=O)cc(C)n23)sc2c1CCC2 (stereo unspecified) | . | . | . | . | 1.0
c1ccc2[nH]c(CCc3nc4ccccc4[nH]3)nc2c1 | . | . | . | . | -1.0
Oc1ccc(/C(Cc2ccc3ccccc3n2)=N\Nc2ccccc2)c(O)c1 | -2.1 | -6.2 | 2.4 | 47.3* | .
O=C(c1cc([N+](=O)[O-])ccc1Cl)N1CCN(c2ccccc2)CC1 | -2.5 | -5.4 | -0.7 | 0.0 | 0.1
O=Nc1c(O)c2ccccc2c2ccccc12 | 100.3 | 4.8 | -0.8 | 41.5* | 29.2
CCN(CC)c1ccc(C=NN2CCN(Cc3ccc(Cl)cc3)CC2)c(O)c1 | . | . | . | . | 2.3
CCCc1[nH]nc2c1C(c1ccc(O)cc1OCC)C(C#N)=C(N)O2 (stereo unspecified) | -3.7 | -2.2 | -3.1 | 78.3* | -6.3
CCc1cc(=O)oc2cc(OCC(=O)NCCCn3ccnc3)ccc12 | 4.7 | 1.7 | 1.6 | -5.0 | 38.7*
Cn1cccc1C(CNC(=O)c1ccc2c(c1)OCO2)N1CCc2ccccc2C1 (stereo unspecified) | . | . | . | . | 13.0*
c1ccc(-c2ccc(SCc3cccnc3)nn2)nc1 | 8.0 | 7.0 | 1.6 | -1.5 | 76.5*
O=C(NC1CCC(Oc2ccccn2)CC1)c1ccoc1 (stereo unspecified) | . | . | . | . | -9.0
CCCn1cnc2ccccc2c1=O | . | . | . | . | -11.0
CCCN1CCCc2cc(CCNC(=O)c3ccc(OC)cc3)ccc21 | . | . | . | . | 74.0*
CCCCCCc1ccc(O)c2ncccc12 | . | . | . | . | 60.0
Cc1onc(-c2ccccc2Cl)c1C(=O)NCCn1c(C)cc2ccccc21 | -7.8 | -3.8 | -1.4 | -68.7 | 87.0*
O=C(Cc1ccccc1Cl)NCCn1ccnc1-c1ncccn1 | . | . | . | . | 1.0
Cc1cc(Cl)ccc1OCC(=O)O | 5.0 | 3.0 | 0.4 | -0.5 | -5.2
COC(=O)c1sc(-c2cccs2)cc1NC(=O)/C=C/C(=O)O | -8.3 | 5.3 | 2.3 | 42.1* | -14.4
CNC(C)Cc1ccccc1Sc1ccc(O)cc1 (stereo unspecified) | -13.0 | -2.7 | 1.2 | -7.4 | -3.7
O=C(O)c1ccc([N+](=O)[O-])c2c1C(=O)c1ccccc1C2=O | -1.5 | -4.1 | 5.3 | 47.2* | -2.6
Cc1ccc(-c2c(C(=O)NCCCN3CCOCC3)sc3c2cnc2ccccc23)cc1C | . | . | . | . | -20.0
c1ccc(C2=Nc3c(ccc4ccccc34)C(c3ccncc3)=NN2)cc1 | 10.6 | 5.6 | -2.3 | 7.4 | 46.9*
SMILES | Mtb bLac sens | Rv3671c inh | UGM FP inh | RecA intein inh | PriA SSB inh
CCOC(=O)c1c(SCC(=O)NCc2ccc3c(c2)OCO3)nc(=O)[nH]c1C | . | . | . | . | -5.0
O=[N+]([O-])c1ccc(NN=C2CC3CC=CC23)c([N+](=O)[O-])c1 (stereo unspecified) | . | . | . | . | 52.1*
Nc1ccc2nc(-c3ccccn3)[nH]c2c1 | -2.5 | 33.0 | 1.3 | 1.2 | 96.1*
O=C(NCc1ccc(F)cc1)N(CCc1cccs1)Cc1cccnc1 | . | . | . | . | -16.0
COC(=O)C1CCN(C2=C(NS(=O)(=O)c3ccc(Cl)cc3)C(=O)c3ccccc3C2=O)CC1 | -0.5 | 3.8 | 0.8 | 10.6 | 72.6*
CC(C)(C)C1CCc2sc(-c3nnc(CCl)o3)cc2C1 (stereo unspecified) | 98.7 | -3.7 | -2.1 | 51.4* | 1.1
Cc1ccc(C)c(Nc2nc(-c3ccccn3)cs2)c1 | . | . | . | . | 68.6*
Cc1ccc(C)c(-c2csc(Nc3ncccn3)n2)c1 | -0.8 | -9.1 | 1.1 | 0.2 | -8.8
COc1ccc(CCS(=O)(=O)NCCc2ccc(N(C)C)cc2)cc1 | . | . | . | . | 11.0
CCC(=O)c1ccc(OCC(O)CNCCc2ccc(Cl)cc2)cc1 (stereo unspecified) | -0.2 | -5.1 | 1.9 | 0.9 | 40.0*
c1ccc2c(C(c3ccc4c(c3)OCO4)c3c[nH]c4ccccc34)c[nH]c2c1 | . | . | . | . | 37.0*
Cc1cc2cc(CNC(=S)Nc3ccc(OC(F)(F)F)cc3)ccc2[nH]1 | -2.2 | 2.3 | -0.5 | 1.3 | 57.8*
COc1ccc(S(=O)(=O)N2CCOC2CNC(=O)C(=O)NCc2ccncc2)cc1 (stereo unspecified) | -2.1 | -2.2 | -1.8 | 7.5 | 2.6
CCOc1ccc2noc3c2c1C(=O)c1ccccc1-3 | 5.4 | -8.4 | 20.9* | 10.4 | -0.1
Oc1ccc(-c2csc(Nc3ncccn3)n2)c(O)c1 | 4.8 | 6.3 | -1.6 | -0.5 | -9.0

Screening data: PubChem BioAssay, several laboratories
